From PubChem BioAssay AID504834 (National Center for Advancing Translational Sciences (NCATS), 2011) come the findings set out here.

Among all 320,000 compounds or so, about 22,000 (6.9%) were called active. About 27% were inconclusive and are not listed. What follows is part of a selection rich in actives, with near analogues and random picks from the rest. A number with no mark means an inactive call. Calls follow the shape of the dose curve; as a rule, active = well fitted inhibition curve with a large enough effect; inconclusive = small, poorly fitted or top-dose-only effect, or another doubt; inactive = no such curve, though single readings can be large or run the other way.
% is scaled to controls: 0 for no effect and ±100 for the full control effect; potency is read from the fitted curve at half-maximal effect.

This assay is described as follows: Primary qHTS for delayed death inhibitors of the malarial parasite plastid, 96 hour incubation. The following applies: P. falciparum luciferase reporter growth; series mostly up to 28.7 µM; activity change, negative = inhibition: at the top concentration. The method in brief: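 P. falciparum expressing integrated firefly luciferase, in erythrocytes at 2% hematocrit, 0.05% parasitemia, incubated with compounds 96 h at 37 C, 5% CO2. Growth inhibition read as loss of luminescence; two-generation exposure targets delayed-death apicoplast inhibitors.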
In the case of `CCCN(CCC)c1nc2c(C)cccn2c(=O)c1/C=C1/SC(=S)N(Cc2ccco2)C1=O`, the Potency was 2.08 µM (active).

As to `CC(C)(O)c1ccccc1CC[C@H](SCC1(CC(=O)O)CC1)c1cccc(/C=C/c2ccc3ccc(Cl)cc3n2)c1`, the “activity change, negative = inhibition” value is -16.4%.

`COc1ccc(NS(=O)(=O)c2ccc(N3CCOCC3)c(NC(=O)c3ccccc3Br)c2)cc1`: the Potency was 9.28 µM (active).

Consider `Cc1ccccc1C1CC(c2cccs2)=NN1S(C)(=O)=O` (stereo unspecified), for which the “activity change, negative = inhibition” value was -23.6%.

As to `Cn1c(SCC(=O)NC2CCCCC2)nnc1-c1ccc(N)cc1`, the “activity change, negative = inhibition” value was 31.1%.

`COc1ccc(C)cc1NC(=O)NCCCCc1ccccc1`: the “activity change, negative = inhibition” value is -10.7%.

On to `COCCN1C(=O)C(=O)/C(=C(/O)c2ccc(S(=O)(=O)N3CCOCC3)cc2)C1c1ccc(OC)c(OC)c1` (stereo unspecified), for which the “activity change, negative = inhibition” value was -24.2%.

For `CCC(C)C(N=C1NS(=O)(=O)c2ccccc21)C(=O)N1CCC(C)CC1` (stereo unspecified), the “activity change, negative = inhibition” value is 80.9%.

As to `COc1cccc(CNC(=O)Cn2c(=O)oc3cc(S(=O)(=O)N4CCCCC4)ccc32)c1`, the “activity change, negative = inhibition” value is -26.1%.

Regarding `COc1cccc(CNS(=O)(=O)c2ccc3c(c2)CC(C)N3C(C)=O)c1` (stereo unspecified), the Potency is 10.4 µM (active).

`O=C(CCC1CCCC1)N=C1SC2CS(=O)(=O)CC2N1Cc1ccccc1` (stereo unspecified): the “activity change, negative = inhibition” value is 37.1%.

As for `CCOc1ccc2c(c1)C(c1ccc(C)cc1)=NNC(c1ccc(C)cc1)=N2`, the “activity change, negative = inhibition” value is -7.17%.

`COc1ccc(C(=O)NC2CC(C)(C)NC(C)(C)C2)cc1OC`: the “activity change, negative = inhibition” value is 0%.

`COc1cc(NC(=S)N2CCCC(C)C2)cc(OC)c1OC` (stereo unspecified): the Potency was 10.4 µM (active).

For the compound `O=C(NCc1ccccc1)C1=C[C@H](C2CC2)C[C@H](OCc2ccc(CO)cc2)O1`, the “activity change, negative = inhibition” value is -19.2%.

Regarding `CN(C)S(=O)(=O)c1cccc(-c2nn(-c3ccccc3)cc2/C=C2\SC(=S)N(CC(=O)O)C2=O)c1`, the “activity change, negative = inhibition” value is -27.3%.

With `c1cc(-c2nn[nH]n2)ccc1CN1CCCCC1`, the “activity change, negative = inhibition” value was 14%.

On to `COc1ccc(CCNS(=O)(=O)c2ccc(C(=O)NCc3ccco3)cc2)cc1OC`, for which the activity change, negative = inhibition was 11.4% [at 5.75 µM].

Regarding `Nc1ccn(CC(=O)N2CCN(c3ccccn3)CC2)c(=O)n1`, the “activity change, negative = inhibition” value is 64.8%.

As for `CCCCNC(=O)CCn1c(=S)[nH]c2cc3c(cc2c1=O)OCO3`, the “activity change, negative = inhibition” value is 139%.

Regarding `COC(=O)c1ccc(NC(=O)c2cc3c(CO)cnc(C)c3oc2=Nc2cccc(C(N)=O)c2)cc1`, the “activity change, negative = inhibition” value was 1.25%.

Consider `O=C(NCc1ccc2c(c1)OCO2)c1ccc(Cl)s1`, for which the “activity change, negative = inhibition” value is 20.2%.

As for `COc1ccc(NC(=O)CN(C)C(=O)/C=C/c2cn(Cc3ccccc3)nc2-c2cccnc2)cc1`, the Potency is 9.28 µM (active).

For the compound `O=C1CCC(=O)N(c2ccccc2)N1`, the “activity change, negative = inhibition” value was 11.7%.

On to `NC(=O)c1cc(S(=O)(=O)NCCCc2ccco2)cs1`, for which the “activity change, negative = inhibition” value was 23.8%.

On to `Cc1cnc(CN(C)C(=O)C2CCC(=O)N(CCc3cccc(F)c3)C2)[nH]1` (stereo unspecified), for which the “activity change, negative = inhibition” value is -11.6%.

Consider `CC(=O)N1CC[n+]2c(-c3ccc([N+](=O)[O-])cc3)csc21`, for which the “activity change, negative = inhibition” value is -3.07%.

Regarding `O=C(COC(=O)CCc1ccc(S(=O)(=O)N2CCOCC2)cc1)Nc1cccc(Cl)c1`, the “activity change, negative = inhibition” value is 1.04%.

As for `CC(C[N+](C)(C)C)OC(N)=O` (stereo unspecified), the Potency is 9.53 µM (active).

As for `CSc1n[nH]c(=S)n1N`, the “activity change, negative = inhibition” value was -1.76%.

In the case of `CC1CC(C)(C)CC2(C1)NC(=O)N(CC(=O)Nc1nccs1)C2=O` (stereo unspecified), the “activity change, negative = inhibition” value is 2.21%.

Take `COc1ccc(Cl)cc1NC(=O)CN(C)CC(=O)Nc1ccc2c(c1)OCO2`: the “activity change, negative = inhibition” value is -0.297%.

With `O=C(COC(=O)Cn1[nH]c(=O)c2ccccc2c1=O)Nc1ncc(Cl)cc1Cl`, the “activity change, negative = inhibition” value was 25.8%.

Consider `Cc1cccc2cc3c(N)c(C(=O)N4CCCc5ccccc54)sc3nc12`, for which the Potency was 11.7 µM (active).

As to `Cc1ccc(OCCCCN2CCCCC2)c(Br)c1`, the “activity change, negative = inhibition” value was -19.8%.

Take `C/C(=N\OCC(=O)O)c1ccc(Cl)cc1`: the “activity change, negative = inhibition” value was 7.52%.

Consider `O=C(NCCC1CCCCN1S(=O)(=O)c1ccc(F)cc1)C(=O)NC1CC1` (stereo unspecified), for which the “activity change, negative = inhibition” value was -4.85%.

As for `O=C(NCCCN1CCCCCC1)c1ccc(N2CCCC2=O)cc1`, the Potency is 2.33 µM (active).

`CCCC(=O)Nc1ccc2c(c1)nc(CCNC(=O)c1ccco1)n2C`: the “activity change, negative = inhibition” value was 0%.

For the compound `N#CC(C#N)=CN=c1ccn(Cc2ccc(Cl)cc2Cl)cc1`, the Potency was 1.17 µM (active).

Take `COc1ccccc1N1CCN(C(=O)Cn2nnc(-c3cccs3)n2)CC1`: the “activity change, negative = inhibition” value was 3.57%.

In the case of `CC(=O)c1ccc(S(=O)(=O)NCc2nnnn2-c2ccccc2)cc1`, the “activity change, negative = inhibition” value is -8.2%.

Regarding `CC(=O)COc1ccc2c(-c3ccccc3)cc(=O)oc2c1`, the “activity change, negative = inhibition” value was 13.2%.

For `COc1ccc(CCn2c(-c3ccco3)nc3nc4ccccc4nc32)cc1OC`, the “activity change, negative = inhibition” value was -6.63%.

In the case of `CCOc1ccc(N(CC(=O)NCc2ccc(OC)cc2)S(=O)(=O)c2c(C)noc2C)cc1`, the Potency was 9.28 µM (active).

With `COc1ccc(S(=O)(=O)N2CCCC2CNC(=O)C(=O)NC2CC2)cc1` (stereo unspecified), the “activity change, negative = inhibition” value is 2.54%.

Consider `CCOC(=O)c1cc(NC(=O)c2ccc(Cl)cc2)c(=O)oc1-c1ccccc1`, for which the “activity change, negative = inhibition” value was 0%.

As for `CC(C)(C)NC(=O)CSc1nnc(NC(=O)CCc2ccccc2)s1`, the “activity change, negative = inhibition” value was 52.7%.

As to `Cc1noc(C)c1CSCC(=O)Nc1ccc(Br)cc1Cl`, the “activity change, negative = inhibition” value is 0.407%.

In the case of `CCOC(=O)C1=C(N)N2C(=O)C(C)SC2=C(C(=O)OCC)C1c1cc(OC)c(OC)c(OC)c1` (stereo unspecified), the “activity change, negative = inhibition” value was -1.9%.

Regarding `COCCCNc1nc2ccccc2nc1NS(=O)(=O)c1ccc(F)cc1`, the “activity change, negative = inhibition” value was -2.54%.
